Assay results from the supplement of paper PMC7801607.

Key:
CHO = assay: % viability of CHO cells (MTT); higher = less toxic; conditions: 48 h
Outline: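 CHO cells seeded at 10^6 cells/well were exposed to compound at 2 or 20 µM for 48 h. Survival, as percent of untreated cells, was measured with the colorimetric tetrazolium (MTT) assay.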

HepG2-A16-CD81 = assay: % inhibition of HepG2 viability (CellTiter-Glo); higher = more toxic; conditions: 5 µM;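 further: HepG2-A16-CD81 hepatoma cells plated as in the liver-stage assay but without sporozoites, with DMSO wells as negative and 25 µM puromycin as positive control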
[1] = tested on: Plasmodium falciparum NF54 stage IV/V gametocytes; assay: % inhibition of gametocyte viability (PrestoBlue); higher = more inhibition; conditions: 48 h
Outline: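 Compound was tested at 1 or 5 µM against Stage IV/V NF54 gametocytes plated at 100 µL/well (2% gametocytaemia, 5% haematocrit). After 48 h of stationary, hypoxic incubation at 37 °C, 10 µL PrestoBlue was added for 2 h before reading 612 nm fluorescence from 70 µL of transferred supernatant. Gametocyte viability inhibition, as a percentage, was scaled against vehicle and kill controls from a single run.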

[2] = tested on: Plasmodium falciparum NF54 asexual blood stage; assay: % inhibition of asexual blood stage proliferation (pLDH); higher = more inhibition; conditions: 72 h
Outline: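 In 96-well plates, compound at 2 or 20 µM was added to Plasmodium falciparum NF54 ring-stage cultures (1% haematocrit, 2% parasitaemia). Plates were incubated for 72 h at 37 °C in 4% CO2, 3% O2 and 93% N2, and survival was then read at 620 nm using the parasite lactate dehydrogenase assay. Inhibition of asexual proliferation, expressed as a percentage, was normalised to controls.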

[3] = tested on: Plasmodium falciparum NF54 stage IV/V gametocytes; assay: % inhibition of gametocyte viability (ATP bioluminescence); higher = more inhibition; conditions: 24 h
Outline: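 Density gradients were used to enrich stage IV/V NF54 gametocytes, which were then seeded into 96-well plates at 30,000 per well with compound at 1 or 5 µM. The plates were incubated at 37 °C for 24 h, and ATP was measured with the Promega BacTiter Glo bioluminescence system. Percent inhibition of gametocyte viability was normalised to the plate controls from a single run.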

[4] = tested on: Plasmodium falciparum NF54 stage IV/V gametocytes; assay: % inhibition of gametocyte viability (luciferase reporter); higher = more inhibition; conditions: 48 h
Outline: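 Stage IV/V gametocytes of the NF54-Pfs16-GFP-Luc line (2% gametocytaemia, 2% haematocrit) were exposed to compound at 1 or 5 µM. Incubation was 48 h at 37 °C, stationary and hypoxic. Luminescence was read on 30 µL lysate plus 30 µL Promega luciferin substrate on a GloMax-Multi+ reader with 10 s integration. Percent inhibition was normalised to DMSO and kill controls from a single run.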

SMILES	% viability of CHO cells (CHO; 2 µM)	% viability of CHO cells (CHO; 20 µM)	% inhibition of HepG2 viability (HepG2-A16-CD81)	% inhibition of gametocyte viability ([1]; 1 µM)	% inhibition of gametocyte viability ([1]; 5 µM)	% inhibition of asexual blood stage proliferation ([2]; 2 µM)	% inhibition of asexual blood stage proliferation ([2]; 20 µM)	% inhibition of gametocyte viability ([3]; 1 µM)	% inhibition of gametocyte viability ([3]; 5 µM)	% inhibition of gametocyte viability ([4]; 1 µM)	% inhibition of gametocyte viability ([4]; 5 µM)
C(=C\c1nc2ccccc2[nH]1)/c1ccc2c(c1)OCO2	110%	50.4%	6.95%	57.1%	71.2%	15.3%	29.1%	< 0%	< 0%	5.91%	73.3%
Cc1c(OCC(F)(F)F)ccnc1CS(=O)c1nc2ccccc2[nH]1 (stereo not given)	87.1%	96.9%	1.82%	14.1%	15.8%	71.5%	95.5%	< 0%	< 0%	< 0%	< 0%
Cc1cc(CCCOc2c(C)cc(-c3noc(C(F)(F)F)n3)cc2C)on1	103%	125%	7.06%	6.7%	35.6%	44.6%	65.2%	4.65%	5.28%	10.6%	< 0%
Cc1nc2ccc(Oc3ccccc3)cc2c2c1CCN2CCc1ccccc1	77.5%	-1.21%	2.52%	1.5%	60%	75.9%	110%	20.1%	93.2%	33%	63.3%
Fc1ccc(-c2nc(-c3c[nH]c4ccc(Br)cc34)[nH]c2-c2ccc(F)cc2)cc1	97.3%	-2.96%	1.87%	< 0%	< 0%	74%	83.7%	< 0%	< 0%	< 0%	< 0%
CCc1cc(O)c(Oc2ccc(C(N)=O)cc2F)cc1F	116%	100%	3.65%	18.7%	17.8%	54.5%	62.6%	< 0%	< 0%	< 0%	< 0%
N#Cc1c(F)c(Cl)c(NCc2ccccc2)c(C#N)c1F	102%	-2.81%	2.78%	20.8%	49.5%	56.1%	95.3%	< 0%	20.5%	2.47%	52.5%
Cc1ccc(N2CCC(CCOc3ccc(S(C)(=O)=O)cc3)CC2)nn1	89.6%	123%	1.45%	0.785%	< 0%	9.69%	64.6%	1.5%	< 0%	0.296%	< 0%
Nc1nnc(-c2ccc(Cl)cc2)s1	84.5%	88.7%	-0.915%	5.08%	< 0%	13.1%	23.9%	< 0%	< 0%	< 0%	< 0%
Cc1[nH]c2ccccc2c1CC(=O)N[C@@H](Cc1ccccc1)C(=O)N(C)c1ccccc1	80.4%	56%	4.27%	25.2%	23.6%	-9.75%	76.5%	6.25%	< 0%	1.82%	1.07%
CC1CCc2c(N3CCC(O)CC3)c(F)cc3c(=O)c(C(=O)O)cn1c23 (stereo not given)	84.2%	87.6%	2.9%	< 0%	11.7%	69.7%	98.8%	< 0%	< 0%	1.04%	6.66%
CN(C)CCNC(=O)c1cccc2cccnc12	70.5%	19.6%	-1.05%	< 0%	< 0%	9.84%	-0.35%	< 0%	< 0%	< 0%	10.1%
O=c1nc(N2CCN(CC3CCCCC3)CC2)sc2c([N+](=O)[O-])cc(C(F)(F)F)cc12	95.8%	112%	7.83%	< 0%	4.32%	37%	107%	< 0%	< 0%	8.82%	< 0%
CCc1cc(CCC(=O)Nc2ccccc2O)c(=O)[nH]c1C	90.7%	106%	0.672%	5.05%	16.3%	-8.67%	47.7%	< 0%	< 0%	< 0%	< 0%
CCc1ccccc1OCCN1CCCCCC1	96.9%	109%	14%	15.5%	15.2%	10.6%	87.1%	6.82%	< 0%	< 0%	2.04%
O=S(=O)(Nc1ccccc1)c1ccc(NC(=S)Nc2ccccc2)cc1	84.1%	81.9%	-1.98%	7.06%	6.95%	43.6%	45.2%	< 0%	< 0%	< 0%	< 0%
CC#C[C@]1(O)CC[C@H]2[C@@H]3CCC4=CC(=O)CCC4=C3[C@@H](c3ccc(N(C)C)cc3)C[C@@]21C	89.5%	130%	0.01%	< 0%	< 0%	15.1%	53.8%	< 0%	< 0%	2.32%	< 0%
CC(=O)N1CCN(c2ccc(OCC3COC(Cn4ccnc4)(c4ccc(Cl)cc4Cl)O3)cc2)CC1 (stereo not given)	105%	60.1%	0.653%	6.22%	< 0%	2.92%	64.4%	< 0%	< 0%	< 0%	< 0%
CN1c2ccc(Cl)cc2N(c2ccccc2)C(=O)c2cn(Cc3ccc(CN4CCOCC4)cc3)nc21	90.9%	69.1%	-4.81%	18.2%	30.1%	0.489%	23.7%	0.0957%	< 0%	15.5%	0.583%
C[C@@H](NC(=O)c1cccc(-c2c[nH]c(-c3cc4ccccc4cn3)n2)c1)c1ccc(F)cc1	91.9%	101%	-1.52%	9.05%	8.49%	21.8%	72.3%	28.5%	83.2%	0.447%	1.09%
